Among the data in PubChem BioAssay AID1903 (Southern Research Specialized Biocontainment Screening …, 2009) are inhibition values, retold here.

Among all 310,000 compounds or so, about 1,200 (0.39%) were called active. Only a sample is shown. Entries with a potency or affinity are not part of this list. Values without a mark were called inactive. The rule behind the calls is not given here.

This experiment deals with Large T antigen (Simian virus 40) (UniProt P03070). The experiment is described as follows: SV40 large T antigen inhibitors, biochemical (AID 1903). Conditions: SV40 large T antigen ATPase/helicase inhibition assay; at 20 µM; active compounds read high.
Sequence of Large T antigen (Simian virus 40) (P03070 whole entry, looked up): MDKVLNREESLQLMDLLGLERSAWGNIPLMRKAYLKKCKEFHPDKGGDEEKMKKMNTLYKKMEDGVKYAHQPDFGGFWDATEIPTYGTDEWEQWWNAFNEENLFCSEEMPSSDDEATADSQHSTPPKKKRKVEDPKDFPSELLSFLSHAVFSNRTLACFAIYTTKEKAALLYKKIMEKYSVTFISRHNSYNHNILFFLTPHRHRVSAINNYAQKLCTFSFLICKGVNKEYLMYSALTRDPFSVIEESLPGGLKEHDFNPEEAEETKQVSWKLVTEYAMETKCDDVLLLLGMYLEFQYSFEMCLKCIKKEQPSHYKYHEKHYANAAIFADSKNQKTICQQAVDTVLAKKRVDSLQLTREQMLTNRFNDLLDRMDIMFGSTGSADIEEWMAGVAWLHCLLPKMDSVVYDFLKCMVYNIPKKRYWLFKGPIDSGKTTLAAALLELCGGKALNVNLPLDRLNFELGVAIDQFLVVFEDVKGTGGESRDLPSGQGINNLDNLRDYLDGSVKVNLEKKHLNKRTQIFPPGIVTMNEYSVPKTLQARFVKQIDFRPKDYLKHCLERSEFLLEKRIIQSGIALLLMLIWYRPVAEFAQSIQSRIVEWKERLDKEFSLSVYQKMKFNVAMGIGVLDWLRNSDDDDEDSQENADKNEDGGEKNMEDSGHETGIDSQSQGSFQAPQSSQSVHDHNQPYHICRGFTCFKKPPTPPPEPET
On to `O=C(O)/C=C/c1ccc(S(=O)(=O)Nc2ccc(C(=O)NCC(=O)O)cc2)cc1`, for which the inhibition (commonly the drop in the measured response relative to a control, in per cent) is -0.46%. On to `Cc1ccccc1OCC(=O)N(CC(C)C)c1c(N)n(CC(C)C)c(=O)[nH]c1=O`, for which the inhibition is -0.915%. Then `CCOC(=O)c1sc(Nc2ccc(F)cc2)nc1C`, with 3.22%. Then `O=C(Cc1ccc(Cl)cc1)Nc1ccccc1C(=O)N1CCCCC1`, with 5.13%. Then `Cn1cccc1/C=N/N1CCN(Cc2ccccc2Cl)CC1`, with 36.4%; and `Cn1cccc1/C=N/N1CCN(c2ccccc2)CC1`, with 26.4%.

`Oc1cccc(/C=N/N2CCN(c3ccccn3)CC2)c1`: the inhibition is 27.9%. Then `C(=N\N1CCN(c2ccccn2)CC1)/c1ccccn1`, with 10.2%; and `Cn1cccc1/C=N/N1CCN(Cc2ccc(Cl)cc2)CC1`, with 33.2%; and `Cc1ccc(/C=N/N2CCN(c3ccccn3)CC2)cc1`, with 3.29%. Then `O=C1CC(NCCN2CCOCC2)C(=O)N1Cc1ccc(N2CCCC2=O)cc1` (configuration not stated), with 2.31%; and `O=C(CSc1nc2ccccc2o1)NCCOc1ccccc1`, with -0.36%.

With `CCOc1ccc(CSCCNC(=S)Nc2ccc(OC)cc2)cc1`, the inhibition is 18.9%.

Turning to `CCOc1ccc(CCNC(=O)C2CC(=O)N(c3ccc4c(c3)OCCO4)C2)cc1OCC` (configuration not stated), the inhibition was 19.5%. Consider `O=C(NCCNc1nccc(C(F)(F)F)n1)c1cccs1`, for which the inhibition is 7.79%. Consider `CCN(CC)C(=O)CSc1nc2nc(C)cc(C)c2c(=O)[nH]1`, for which the inhibition was 3.63%. Then `O=C(Nc1ccc(C2SCCS2)cc1)c1ccccc1`, with 5.93%.

Turning to `Cn1c(N)c(C(=O)COC(=O)CC2CC3CCC2C3)c(=O)n(C)c1=O` (configuration not stated), the inhibition was 12.6%. Take `Cc1ccc(Cl)cc1Nc1nc(-c2cccnc2)cs1`: the inhibition was 5.81%. On to `Cc1cccc(C)c1NC(=O)CSCCO`, for which the inhibition is 7.3%.

Take `Cc1cccc(C)c1NC(=O)CSCC(=O)O`: the inhibition is 11.2%. Turning to `Brc1c(CSc2nncn2-c2ccccc2)nc2sccn12`, the inhibition is 3.07%.
